Out of some 43,000 compounds screened, about 200 (0.47%) were called active. Where a call stands in place of a potency, no number is given. About 12% were inconclusive and are not listed. This is one part of a sample in which actives are shown more often than they occur. The call rests on the fitted dose curve; in most records, active means well fitted cell-killing curve with a large enough effect; inconclusive means small, poorly fitted or top-dose-only effect, or effect the other way; inactive means flat fitted curve, though single readings scatter.
assay: Cell viability qHTS assay in S16 Pmp22-F2sN cells; settings: S16 Pmp22-F2sN Schwann cells (luciferase reporters placed in the Pmp22 gene) viability, CellTiter-Glo, 24 h; series mostly up to 57.5 µM; further: nearly all actives have a fitted effect of over 65% in size
Excerpt: Assay Provider: Jim Inglese Ph.D. National Center for Advancing Translational Science, National Institutes of Health, Rockville, MD CMT is a heterogeneous group of neurological disorders that affect approximately 1 in 2,500 people. In particular, the most common form of CMT, CMT1A is genetically linked to the duplication of the PMP22 gene which leads to Schwann cell overexpression, thus manifesting itself as a typical case of dose-sensitive diseases. To identify small molecule compounds that can mediate the expression of PMP22 we developed a phenotypic assay screening strategy by utilizing genome editing techniques to construct Schwann cell lines containing novel reporter technology to monitor the transcriptional or translational regulation of PMP22. For high sensitivity we use a bioluminescent reporter system embedded in the 3' UTR of the PMP22 gene (S16(c9) Pmp22-F2sN) to identify compounds that inhibit gene expression. […] We can further discriminate the effect of all transcriptionally active molecules on PMP22 translation or stability with an assay that incorporates a short NLuc peptide (HiBiT) at the C-terminus of expressed PMP22 (S16(f8) PMP22-HiBiT) allowing alpha complementation and luminescence detection of membrane-associated PMP22 protein. These assays were screened against the NCATS Sytravon Library Collection. Miniaturization of these assays to 1536-well plate format for quantitative high throughput screening (qHTS) yielded rich data sets immediately from the qHTS assay (S16(c9) Pmp22-F2sN), when compared with data from a cell viability assay (Cell TiterGlo) to identify compounds that decreased the output signals through cellular toxicity to streamline the selection process of actives for subsequent characterization using the HiBiT assay (S16(f8) PMP22-HiBiT).
Cell viability assay in S16 Pmp22-F2sN cells PROTOCOL TABLE (format as described by Inglese J, Shamu CE and Guy RK. 2007) SEQUENCE No. (e.g., 1, 2, 3, etc.); […] (e.g., Cells, Incubation, Reagent, etc.); VALUE and DESCRIPTION. 1. Cells. Add 500-1,000 cells in 4 uL in growth media (DMEM High Glucose, No Phenol Red media + 10% heat-inactivated FBS + 1% Pen/Strep supplemented media) per well into Greiner 1536-well white/solid bottom high base, TC-treated plates. 2. Compounds. Library compounds and controls added at 23nL per well, transferred by Pin Tool. 3. Incubation. Incubate plates at 37C, 5% CO2, 95% RH for 24 h. 4. Reagent. Add 3uL CellTiter-Glo per well of Greiner 1536-well plates. 5. Incubation. Incubate plates at room temperature for 15 min., protect from light. 6. Detector. FLuc luminescence measured using CCD-based camera (Viewlux). NOTES (numbers refer to Sequence numbers above; values are from representative experiments) 6. Luminescence Read: Clear filter; Exposure = 1 sec, Gain = High, Speed = Slow, Binning = 2X REFERENCES: 1. Inglese J, Shamu CE and Guy RK, Reporting data from high throughput screening of small molecule libraries, Nature Chemical Biology, 2007, 3(8): 438-441. doi.org/10.1038/nchembio0807-438 2. Yasgar A, Shinn P, Jadhav A, Auld DS, Michael S, Zheng W, Austin CP, Inglese J and Simeonov A, Compound Management for Quantitative High-Throughput Screening. J. Assoc. Lab. Auto., 2008, 13: 79-89. doi: 10.1016/j.jala.2007.12.004
Potency means the concentration at half of the fitted maximal effect.

Row | SMILES | Potency
1 | Cc1onc(-c2ccc(F)cc2F)c1C(=O)Nc1cccc(C(F)(F)F)c1 | inactive
2 | O=C(CCC1N=C2c3ccccc3N=C(SCc3ccccc3F)N2C1=O)NCCc1ccccc1 (configuration not stated) | inactive
3 | CCc1cccc(NC(=O)CCNS(=O)(=O)c2cccc3nonc23)c1 | inactive
4 | Cc1ccc(C(=O)Nc2c(C(=O)NC(C)(C)C)oc3ccccc23)cc1 | inactive
5 | CCCN(CCC)CCNC(=O)c1ccc2c(c1)NC(=O)C(CS(=O)(=O)Cc1cccc(Br)c1)N2 (configuration not stated) | inactive
6 | CC1CCN(C(=O)Cn2c(=O)n(-c3ccc(Cl)cc3)c(=O)c3c4c(sc32)CCC4)CC1 | inactive
7 | Cc1ccc(Cn2c(=O)n(Cc3nc(-c4ccccc4)no3)c(=O)c3cc4c(cc32)OCO4)cc1 | inactive
8 | Cc1c2cnn(-c3ccccc3)c(=O)c2c(C)n1C(C)C(=O)Nc1ccc(Br)cc1F (configuration not stated) | inactive
9 | COc1cccc(CNC(=O)Cn2c(=O)c3cccn3c3ccc(F)cc32)c1OC | inactive
10 | COCCNS(=O)(=O)c1cc(-c2nn3c(C)nnc3c3ccccc23)ccc1C | inactive
11 | Cc1ccc(OCC(=O)Nc2ccc(Cl)c(-c3nc4ccccc4[nH]3)c2)cc1C | inactive
12 | COc1cc(C(=O)N(Cc2ccc(C(C)C)cc2)C2CCS(=O)(=O)C2)cc(OC)c1OC (configuration not stated) | inactive
13 | O=C(Nc1ccc(Br)cc1)c1cc2nc(-c3ccccc3)cc(-c3ccccc3)n2n1 | inactive
14 | O=C(Nc1nnc(C2CC(=O)N(c3ccc(Cl)cc3)C2)s1)c1ccco1 (configuration not stated) | inactive
15 | Cc1cccc(Cn2c(CN3CCC(C(=O)NCc4ccccc4Cl)CC3)cc3ccccc32)c1 | inactive
16 | Cc1cc(C)c2oc(C(=O)Nc3ccc(S(=O)(=O)N4CCCCCC4)cc3)cc(=O)c2c1 | inactive
17 | CCN(CCCNC(=O)c1cc2cc3cc(OC)ccc3nc2s1)c1ccccc1 | inactive
18 | COc1ccc(S(=O)(=O)c2c(Nc3ccc(C)cc3)sc(C(=O)c3ccc(C)cc3)c2N)cc1 | inactive
19 | CCN1CCN(c2ncc3c(n2)CC(c2ccccc2O)CC3=O)CC1 (configuration not stated) | inactive

Row | SMILES | Potency
20 | COc1ccccc1CNc1ccc(-c2nc(-c3ccccc3C)no2)cc1[N+](=O)[O-] | inactive
21 | CCc1nc2cccnc2n1-c1ccc(CC(=O)Nc2c(C)cccc2C)cc1 | inactive
22 | O=C(COc1ccccc1)OCc1cc(=O)n2nc(-c3cccs3)sc2n1 | inactive
23 | CCc1ccccc1NC(=O)Cc1ccc(NC(=O)N2CCCCc3ccccc32)cc1 | inactive
24 | Cc1ccc2c(=O)c(C(=O)c3ccc(F)cc3)cn(CC(=O)NC3CCCCC3)c2n1 | inactive
25 | COc1ccc(-c2onc(C)c2C)cc1S(=O)(=O)NCC1CCN(Cc2cccc(F)c2)CC1 | inactive
26 | CCc1nnc(SCc2c(F)cccc2Cl)c2cc3sccc3n12 | inactive
27 | Cc1cc(C)cc(-n2ccnc2SCC(=O)Nc2nc3ccccc3s2)c1 | inactive
28 | CN(C)c1ccc(C(CNS(=O)(=O)c2cc(F)ccc2F)N2CCOCC2)cc1 (configuration not stated) | inactive
29 | O=C(NC1CC(=O)N(c2ccc(F)cc2)C1)C1CCCCC1 (configuration not stated) | inactive
30 | CCCNC(=O)C1CCC(Cn2c(=O)c3sccc3n(Cc3ccccc3F)c2=O)CC1 (configuration not stated) | inactive
31 | CCC(Sc1nc2n[nH]c(C)c2c(=N)n1-c1ccccc1Cl)C(=O)N(CC)CC (configuration not stated) | inactive
32 | CCCSc1ncc(Cl)c(C(=O)Nc2sc3c(c2C(=O)NCCOC)CCCC3)n1 | inactive
33 | Cc1ccc(-c2nnc(Nc3ccc(OCC(N)=O)cc3)c3ccccc23)cc1S(=O)(=O)NCC1CCCO1 (configuration not stated) | inactive
34 | O=C(/C=C/c1cn(CC(O)CN2CCc3ccccc32)c2ccccc12)c1ccc(Br)cc1 (configuration not stated) | inactive
35 | COc1ccc(CCC(=O)NCc2ccc3c(c2)CCN3C(=O)c2ccc(F)cc2)cc1 | inactive
36 | CCc1c(C)sc(NC(=O)C2c3ccccc3Oc3ccccc32)c1C(=O)OC(C)C | inactive
37 | CCN(CC)S(=O)(=O)c1ccc2c(c1)nc(CN(C)C(=O)Nc1ccc(Cl)cc1)n2C | inactive
38 | Cc1cc2nc(-c3ccc(NC(=O)c4cc5ccccc5o4)cc3)oc2cc1C | inactive

Row | SMILES | Potency
39 | Cc1ccc(S(=O)(=O)n2nc(-c3ccc(Cl)cc3)nc2NCc2ccccc2)cc1 | inactive
40 | Cc1ccc(-c2cc(-c3coc4ccccc4c3=O)c3c(n2)-c2cc(Cl)ccc2OC3)cc1 | inactive
41 | CCC(CC)C(=O)N1CCc2cc(OC)c(OC)cc2C1COc1ccc(F)cc1 (configuration not stated) | inactive
42 | CC(=O)N1CCCc2cc(S(=O)(=O)N3CCCC(C(=O)N4CCN(c5cccc(Cl)c5)CC4)C3)ccc21 (configuration not stated) | 25.1 µM (active)
43 | COc1ccccc1CNC(=O)NCc1noc2ccc(C)cc12 | inactive
44 | CCOc1cccc2c1N[C@@H](c1ccc(C(=O)O)cc1)[C@H]1CC=C[C@@H]21 | inactive
45 | CCCCCn1c(CCNC(=O)c2ccc(F)cc2)nc2ccccc21 | inactive
46 | O=C(NCCc1ccccc1)c1cnc2sc(N3CCCC3)nn2c1=O | inactive
47 | CCN(CC)S(=O)(=O)c1ccc2c(c1)N(CC(=O)NCc1ccccc1)C(=O)CS2 | inactive
48 | CSCCC(NS(=O)(=O)c1ccc2c(c1)oc(=O)n2C)C(=O)NCc1ccccc1 (configuration not stated) | inactive
49 | COc1ccc(C(F)(F)F)cc1NC(=O)c1sc2nc(-c3cccs3)ccc2c1N | inactive
50 | CCOc1ccccc1NC(=O)Cn1c2ncccc2c(=O)n1-c1ccc(C)c(C)c1 | inactive
51 | CCOc1ccc(C(=O)c2cn(Cc3ccccc3OC)c3ccc(F)cc3c2=O)cc1 | inactive
52 | O=C(NCc1ccc(F)cc1)c1ccc(Cn2c(SCc3ccc(F)cc3)nc3cccnc32)cc1 | inactive
53 | CCOc1ccc(OCC)c(NC(=O)CN(c2ccc(C)cc2)S(=O)(=O)c2c(C)n[nH]c2C)c1 | inactive
54 | COc1cccc(N2CCN(S(=O)(=O)c3cc(Br)cc4c3N(C(=O)C3CC3)CC4)CC2)c1 | inactive
55 | Cc1ccc2c(=O)c(C(=O)c3ccc(Cl)cc3)cn(CC(=O)NC3CCCCC3)c2n1 | inactive
56 | O=C(CSc1n[nH]c(-c2ccccc2)n1)N1CCCCC1 | inactive
57 | COc1ccc(CCNC(=O)CCCn2c(=O)c3ccccc3n(Cc3ccc(F)cc3Cl)c2=O)cc1OC | inactive

Source: PubChem BioAssay AID1508642 (National Center for Advancing Translational Sciences (NCATS), 2021)
